Here are results for 40 compounds from PubChem BioAssay.

Values without a mark were called inactive. The rule behind the calls is not given here.

The test has as its system Aerobactin synthetase IucA (Klebsiella pneumoniae, hypervirulent). Kind of test: biochemical IucA inhibition screen of LOPAC library by absorbance (AID 1346212).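 Note: 100% = no compound wells and 0% = no enzyme wells.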 Particulars: IucA enzyme assay, absorbance (OD) readout; hits give low values;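 tested at 8 µM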.
In general, remaining activity refers to the signal under treatment as a percentage of the control signal. For `CC(C)CN(C)c1nc(N)c(C(=O)N=C(N)N)nc1Cl`, the remaining activity is 114%.

On to `C=C(C)C1CC=C(C(=O)O)CC1` (stereo not given), for which the remaining activity is 82.4%.

As to `C[C@]12CCC(=O)C=C1CC[C@@H]1[C@@H]2[C@@H](O)C[C@@]2(C)[C@H]1CC[C@]2(O)C(=O)CO`, the remaining activity was 104%.

Turning to `N=C(N)SCCc1ccc(CCSC(=N)N)cc1`, the remaining activity was 102%.

For the compound `CC(C)c1ccc2c(c1)c(SC(C)(C)C)c(CC(C)(C)C(=O)O)n2Cc1ccc(Cl)cc1`, the remaining activity was 113%.

With `N[C@@H](Cc1c[nH]c2ccc(O)cc12)C(=O)O`, the remaining activity is 99.1%.

In the case of `CCCC(=O)NCCc1c2n(c3ccc(OC)cc13)CCCc1ccccc1-2`, the remaining activity was 116%.

On to `CC(=O)O[C@H]1C[C@@]2(C)[C@@H](C[C@@H](O)[C@H]3[C@@]4(C)CC[C@@H](O)[C@@H](C)[C@@H]4CC[C@@]32C)/C1=C(\CCC=C(C)C)C(=O)O`, for which the remaining activity was 96.1%.

On to `O=S(=O)(c1cccc2c(Cl)cccc12)N1CCCNCC1`, for which the remaining activity was 110%.

Regarding `CN1CCCC1c1cccnc1` (stereo not given), the remaining activity was 115%.

`COc1ccccc1N1CCN(CCCCN2C(=O)c3ccccc3C2=O)CC1`: the remaining activity was 113%.

For the compound `Cn1ccnc1`, the remaining activity is 101%.

`c1ccc(CN2CCC3(CCCc4ccccc43)CC2)cc1`: the remaining activity is 103%.

On to `CC(C)NCC(O)COc1ccc(CCOCC2CC2)cc1` (stereo not given), for which the remaining activity is 123%.

For `O=c1[nH]c(=O)n([C@H]2C[C@H](O)[C@@H](CO)O2)cc1/C=C/Br`, the remaining activity was 123%.

`COc1cc2c(cc1OC)-c1cc(=Nc3c(C)cc(C)cc3C)n(C)c(=O)n1CC2`: the remaining activity was 97.5%.

For the compound `COc1cc(=O)n(C)c2c(OCC(O)C(C)(C)O)cccc12` (stereo not given), the remaining activity was 108%.

Regarding `CN(C)CC/C=C1\c2ccccc2COc2ccccc21`, the remaining activity was 121%.

Turning to `C[C@@H](N)C1CCC(C(=O)Nc2ccncc2)CC1` (stereo not given in full), the remaining activity is 107%.

For the compound `CNC(=O)[C@H]1O[C@@H](n2cnc3c(NCc4ccc(N)cc4)ncnc32)[C@H](O)[C@@H]1O`, the remaining activity is 119%.

For `COCCCC/C(=N\OCCN)c1ccc(C(F)(F)F)cc1`, the remaining activity is 100%.

With `C#C[C@]1(O)CC[C@H]2[C@@H]3CCC4=Cc5nc6nc7ccccc7n6cc5C[C@]4(C)[C@H]3CC[C@@]21C`, the remaining activity is 123%.

With `c1cnc(N2CCN(Cc3ccc4c(c3)OCO4)CC2)nc1`, the remaining activity was 102%.

For the compound `N[C@@H](Cc1cnc[nH]1)C(=O)O`, the remaining activity was 113%.

Turning to `COCCOC(=O)C1=C(C)NC(C)=C(C(=O)OC/C=C/c2ccccc2)C1c1cccc([N+](=O)[O-])c1` (stereo not given), the remaining activity is 99.8%.

For the compound `NCC(O)(CS(=O)(=O)O)c1ccc(Cl)cc1` (stereo not given), the remaining activity is 103%.

For `CC(=O)[C@]1(O)Cc2c(O)c3c(c(O)c2[C@@H](O[C@H]2C[C@H](N)[C@H](O)[C@H](C)O2)C1)C(=O)c1ccccc1C3=O`, the remaining activity was 125%.

`C[C@]1(C2CCCC2)Cc2cc(OCC(=O)O)c(Cl)c(Cl)c2C1=O`: the remaining activity was 113%.

For `COc1cc(NS(C)(=O)=O)ccc1Nc1c2ccccc2nc2ccccc12`, the remaining activity was 108%.

Take `CC[n+]1c(/C=C/C=C2/N(C)c3ccccc3C2(C)C)sc2ccccc21`: the remaining activity was 93.2%.

`COc1cccc(OC)c1OCCNCC1COc2ccccc2O1` (stereo not given): the remaining activity is 105%.

Turning to `OC[C@H]1NC[C@@H](O)[C@@H]1O`, the remaining activity was 102%.

Turning to `CC(C)NC[C@@H](O)COc1ccc(CC(N)=O)cc1`, the remaining activity is 117%.

`COc1ccc(CCNC[C@@H](O)c2ccc(O)cc2)cc1OC`: the remaining activity is 91.4%.

For `CC(=O)NCCc1ccc(O)c(O)c1`, the remaining activity is 116%.

With `CCCc1c(OCCCOc2ccc(OCC(=O)O)cc2)ccc(C(C)=O)c1O`, the remaining activity was 101%.

For the compound `O=C(O)CCC/C=C\C[C@@H]1[C@@H](/C=C/[C@H](O)C2Cc3ccccc3C2)[C@@H](F)C[C@@H]1O`, the remaining activity is 97.7%.

As to `O=C(O)[C@@H]1C[C@H](C(=O)O)N1`, the remaining activity is 109%.

`O=C(O)/C(=C/c1c(C(=O)O)[nH]c2cc(Cl)cc(Cl)c12)c1ccccc1`: the remaining activity is 117%.

Regarding `COc1cccc(C(=O)NCCN2CCN(c3ccc(Cl)cc3)CC2)c1`, the remaining activity was 124%.
